Only a selection was taken, and hits are over-represented in it overall.
AMA1-RON2 inh: disrupts binding of P. falciparum AMA1 to RON2; AlphaScreen AMA1-biotinylated RON2 peptide binding; Potency, µM (titrated, usually from 58.2 µM), for the others: at the top dose activity change, negative = inhibition, most hits filed as inhibitors; hit rate 0.2% among 360,000; active = well fitted inhibition curve with a large enough effect; inconclusive = small, poorly fitted or top-dose-only effect; inactive = no such curve, though single readings can be large or run the other way;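 also: potency is read from the fitted curve at half-maximal effect; 0% = vehicle wells and -100% = peptide control; nearly all actives have a fitted effect of over 45% in size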
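AMA1 (3D7) with his tag at 25 nM final met compounds first, then biotinylated RON2 peptide at 25 nM; detection used donor plus acceptor beads, 10 µg/mL apiece, read by AlphaScreen after 30 min at room temperature.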
Marburg entry inh: blocks Marburg virus binding to or entry into cells | Marburg virus pseudotyped entry inhibition, cell reporter | Potency, µM (top dose mostly 37.8 µM), without a hit: at the highest dose activity change, negative = inhibition, usual class: inhibitors | hit rate 1.8% among 300,000; calls by dose curve; tested in HEK293 cells; also: potency is read from the fitted curve at half-maximal effect; % is scaled to controls: 0 for no effect and ±100 for the full control effect
LASV entry inh: Lassa virus entry inhibition | Lassa virus pseudotype entry inhibition, cell reporter | Potency, µM (top dose mostly 37.9 µM), inactives show top-dose activity change, negative = inhibition, hits mostly inhibitors | hit rate 1.2% among 300,000; calls by dose curve; tested in HEK293 cells; also: potency is read from the fitted curve at half-maximal effect; % is scaled to controls: 0 for no effect and ±100 for the full control effect; nearly all actives have a fitted effect of over 50% in size
Cycloheximide cs: counter-screen hit for Shiga toxin inhibitors, cycloheximide; hit rate 12% among 300,000; cell reporter, cycloheximide protein synthesis inhibition counterscreen; AID 2314; max response, %; in the data active = max response mostly above about 13%, no sharp cut-off; inactive = mostly below about 14%; also: read at 38.3 µM for the half of the compounds with a filed dose; 0% is about no effect
Shiga inhibitor: Shiga toxin inhibition | inhibition, % at 38.7 µM | hit rate 9.2% among 290,000 | Vero cells, Shiga toxin protein synthesis inhibition reporter | AID 2315; in the data active = inhibition mostly above about 28%, no sharp cut-off; inactive = mostly below about 43%; also: 0% is about no effect
The depositor's hits bear a star; ? = inconclusive; / = no result shown; ! = repeats disagree; [ ] = remark or other dose.

SMILES	AMA1-RON2 inh	Marburg entry inh	LASV entry inh	Cycloheximide cs	Shiga inhibitor
O=C(CS(=O)(=O)c1c[nH]c2ccccc12)Nc1ccc2c(c1)OCCO2	-2%	11%	0%	38*	45*
Cc1ccc(C(=O)NC(=S)Nc2ccc(NC(=O)c3cccc(Cl)c3)cc2)cc1	6%	1.3µM*	2.3µM*	0	-10
CCOc1ccc(CN2CCNC(=O)C2CC(=O)NCCc2ccccn2)cc1 (stereo not given)	31%	6%[46.1 µM]	18%[46.1 µM]	2	1
Cc1ccc(NC(=O)N(C)C)cc1Cl	/	/	/	11*	14
Cc1ccc(C)c(N2CCN(C(=O)CCc3nnc4n(C)c(=O)c5ccccc5n34)CC2)c1	/	9%[46.1 µM]	/	/	/
COc1ccc(CNC(=O)c2ccc3ccccc3n2)cc1	16%	/	/	26*	63
CCC(=O)NCCc1nc2cc(NC(=O)c3ccccc3OC)ccc2n1C	5%	1%	-1%	43*	25
Fc1ccc(-n2nnc(-c3ccccc3Cl)n2)cc1	10%	-4%[46.1 µM]	3%[46.1 µM]	2	-9
CCOC(=O)c1ccc(S(=O)(=O)NNC(=O)COc2ccccc2C)cc1	22%	?	-16%	-4	-4
CCN(CC)c1ccc(Nc2nc(-c3cccnc3)cs2)cc1	28µM*	?	3%	36*	118*
Cc1cccc(-c2cnn(-c3cccc([N+](=O)[O-])c3)c2N)c1	-24%	-9%[46.1 µM]	10%	22*	36
CCN(CC)C(=O)C1CCCN(Cc2nc(-c3cccs3)no2)C1 (stereo not given)	-5%	6%[46.1 µM]	5%[46.1 µM]	-2	-5
Cc1sc2nc(-c3ccccc3)oc(=O)c2c1C	-6%	?	?	66*	113*
COc1ccc(-c2nc(CCNC(=O)c3c(F)cccc3Cl)cs2)cc1	/	/	-18%[46.1 µM]	/	/
O=C(CC1C(=O)NCCN1C/C=C/c1ccccc1)NCCCC1CCCC1 (stereo not given)	27%	3%[46.1 µM]	-1%[46.1 µM]	37*	75*
OC(COc1ccc(OCc2ccccc2)cc1)CN1CCCCC1 (stereo not given)	1%	?	21%	31*	74*
COc1cccc(C(=O)NCC(=O)N2CCC3(CC2)NCCc2[nH]cnc23)c1OC	11%	15%[46.1 µM]	?	9	-9
O=C(Nc1nc2ccccc2n1CCN1CCCCC1)c1ccc(Cl)cc1	/	3%	/	10	36
CCCCNC(=S)N/N=C/c1ccccc1F	34%	?	-9%	16*	19
Cc1nn(C(C)C(=O)NNC(=S)Nc2ccc(F)cc2)c(C)c1[N+](=O)[O-] (stereo not given)	58%	3%	-13%[14.3 µM]	-7	-20
CN(C)C1(CNC(=O)Nc2ccc(Cl)c(Cl)c2)CCCCC1	-12%	?	?	-7	-9
CCOc1ccc(N(CC(=O)Nc2cccnc2)S(C)(=O)=O)cc1	-1%	-16%[46.1 µM]	-5%[46.1 µM]	-5	-18
CCn1c(COc2ccc(OC)cc2)nc2ccccc21	-20%	-6%	2%	50*	80*
CCCCCC1=CC2=C(C(=O)OC)C(c3ccccc3)NC(=O)N2CC1 (stereo not given)	/	1%[14.2 µM]	/	/	/
O=C(Nc1ccc2c(c1)OCO2)c1cc(C2CC2)on1	-7%	/	/	34*	52*
SMILES	AMA1-RON2 inh	Marburg entry inh	LASV entry inh	Cycloheximide cs	Shiga inhibitor
CCOC(=O)c1cn2nc(Oc3ccc(C)cc3)ccc2n1	7%	?	20%	43*	98*
O=C(c1cc(-c2ccc(Cl)c(Cl)c2)on1)N1CCCCC1	-4%	?	1%	40*	120*
COc1ccccc1CNC(=O)c1ccc(Cn2c(SCc3ccccc3)nc3cccnc32)cc1	/	/	7%[46.1 µM]	/	/
CC/C(=N\NC(=O)c1nnn(-c2nonc2N)c1-c1cccs1)c1ccccc1	13%	?	1%[46.1 µM]	-1	-3
O=C(O)c1cccc(NC(=S)NC(=O)c2ccc3ccccc3c2)c1	66%	?	0.79µM*	42*	71*
CCOc1ccc2nc(NC(=S)N(C)C)sc2c1	58%	-29%	-27%	56*	104*
Cc1c(-c2cccc(NC(=O)Nc3ccccc3)c2)nc2ncccn12	/	/	16%[46.1 µM]	/	/
Cc1ccc(NC(=O)c2oc3ccccc3c2C)nc1	1%	?	-23%[46.1 µM]	63*	88*
C=C(C)CSc1nnc(-c2ccc(OC)cc2)n1N	-7%	15%	9%	45*	53*
COc1ccc(-c2cc(-c3ccccc3)no2)cc1	-1%	/	/	/	/
O=C(O)c1cccc(S(=O)(=O)Nc2ccccc2C(=O)NCCc2ccccc2)c1	8%	?	4%[46.1 µM]	29*	46*
Cc1ccc(OCc2nc(-c3cccnc3)no2)cc1C	10%	?	?	25*	73*
COc1ccccc1OCc1ccc(C(=O)Nc2ccc(Cl)cn2)o1	-18%	?	3%	12*	30
Cc1ccc2nc(NC(=O)COC(=O)c3ccncc3)sc2c1	5%	?	14%	35*	66*
Nc1c(C(=O)c2cccs2)oc2ccccc12	21%	?	15%	26*	99*
CN(C)c1ccc(NC(=O)C(=O)NCCOc2ccccc2)cc1	-14%	12%[46.1 µM]	/	4	19
O=C(NNC(=O)c1ccc(F)cc1F)c1ccc2c(c1)OCO2	11%	6%[46.1 µM]	/	48*	62*
COc1cccc2cc(/C(=N/O)c3ccc(Br)cc3)oc12	-2%	-29%	-22%	5	-10
CSc1nc2ccc(S(=O)(=O)N3CCCC3)cc2s1	-6%	-10%	14%	-2	25
Cc1nc2cccc(C(=O)Oc3ccc([N+](=O)[O-])cc3)c2o1	-11%	-10%[46.1 µM]	?	4	-5
N#Cc1cc2ccccc2nc1N	-19%	38%[46.1 µM]	?	-2	9
O=[N+]([O-])c1ccc(N2CCN(Cc3ccccc3)CC2)c2c1no[n+]2[O-]	22µM*	/	/	/	/
